Values joined by “and” are separate entries in the source; they are usually repeats but may differ in a detail not shown here. Equal entries are not always repeated. Active and inactive are the calls of the source.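 How the source made its calls, unless noted: active means thallium flux through the channel raised or lowered by more than 3 SD from vehicle-only wells, actives on both sides; inactive means the rest.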
How the values were obtained:
[1] = P. berghei load reduction in hepatocytes – cell-based, HepG2, luciferase luminescence, HepG2 viability, primary screen (AID 624349; in the data active means parasite load remaining mostly below about 12%, no sharp cut-off; inactive means mostly above about 10%;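 further: 100% = mean of DMSO negative control wells on the same plate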); conditions: P. berghei liver stage in HepG2, luciferase luminescence, concentration not given here; parasite load remaining: stronger effect = lower value; viability: measured here: HepG2 viability without parasites
[2] = signal quenchers or enhancers, Cy5 substrate/SSB – biochemical, NIH Clinical Collection, E. coli SSB, artefact control for HCV NS3 helicase inhibitor project (AID 743268; call rule not given here); conditions: Cy5-oligo bound E. coli SSB, fluorescence interference
[3] = tested on: Hepatitis C virus NS3 helicase; test: blockers of NS3h binding to DNA – biochemical, fluorescence polarization, NIH Clinical Collection, primary screen (AID 743270; call rule not given here); conditions: NS3 helicase binding to Cy5-dT15 DNA, stronger effect = higher value, concentration not given here
[4] = target: Single-stranded DNA-binding protein (Escherichia coli (strain K12)) (UniProt P0AGE0); test: SSB-ssDNA binding inhibitors – biochemical, fluorescence polarization, NIH Clinical Collection, counter-screen for HCV NS3 helicase inhibitor project (AID 743271; in the data active means inhibition above about 28%); conditions: E. coli SSB-DNA binding, stronger effect = higher value, concentration not given here
[5] = compounds distorting NS3 helicase fluorescence signal – biochemical, NIH Clinical Collection, artefact control for HCV NS3 helicase inhibitor project (AID 743272; call rule not given here;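 further: HCV NS3 helicase with a Cy5 labelled single stranded DNA probe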); conditions: fluorescence interference counterscreen, HCV NS3 helicase assay; stronger effect = lower value
[6] = target: 6-phosphogluconate dehydrogenase, decarboxylating (Homo sapiens) (UniProt P52209); test: inhibition of human phosphogluconate dehydrogenase – biochemical, recombinant enzyme, NADPH absorbance, primary screen (AID 1159550;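 active means at least 20% inhibition of 6-phosphogluconate dehydrogenase activity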); conditions: recombinant 6PGD, NADPH absorbance 341 nm; at 10 µM; stronger effect = higher value
Chain of 6-phosphogluconate dehydrogenase, decarboxylating (Homo sapiens) (P52209 whole entry, looked up): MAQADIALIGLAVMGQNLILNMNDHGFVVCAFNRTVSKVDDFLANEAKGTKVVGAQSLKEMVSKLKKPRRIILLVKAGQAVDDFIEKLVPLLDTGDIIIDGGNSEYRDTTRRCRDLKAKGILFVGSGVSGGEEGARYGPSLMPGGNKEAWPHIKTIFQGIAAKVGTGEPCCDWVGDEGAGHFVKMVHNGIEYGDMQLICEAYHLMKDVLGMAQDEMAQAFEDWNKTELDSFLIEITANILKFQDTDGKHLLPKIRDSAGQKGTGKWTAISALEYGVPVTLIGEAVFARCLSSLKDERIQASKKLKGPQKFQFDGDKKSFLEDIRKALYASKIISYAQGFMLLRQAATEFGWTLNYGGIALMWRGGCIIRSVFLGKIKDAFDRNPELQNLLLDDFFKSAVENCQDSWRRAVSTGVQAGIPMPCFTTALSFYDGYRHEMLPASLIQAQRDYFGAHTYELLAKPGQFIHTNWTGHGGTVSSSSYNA

[7] = viability loss with induced miR-34 in A549 – imaging, A549 dox-inducible miR-34, nuclei and caspase counts, primary screen (AID 1347080;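 active means compounds whose cell count with miR-34 switched on is under 0.7 times the count with it off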); conditions: A549 miR-34 inducible, Hoechst nuclei count, 48 h
[8] = MELAS cybrid and Rieske KO viability enhancers – cell-based, MELAS cybrids, Rieske KO mouse fibroblasts, CellTiter-Glo, primary screen (AID 1508586;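 active means mean z-score across replicates of 1.96 or higher in either the MELAS or the Rieske mutant cell line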;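 further: z relative to plate mean and SD of compound and empty wells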); conditions: low glucose
[9] = target: NAD(+) hydrolase SARM1 (Homo sapiens) (UniProt Q6SZW1); test: blocking NAD cleavage by SARM1 SAM-TIR – cell lysate, NAD-Glo luminescence (AID 1508614;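 active means compound whose remaining NAD level is above about 45 nM, limit read from the data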); conditions: SAM-TIR HEK293T lysate NADase, at 1 µM, stronger effect = higher value
Chain of NAD(+) hydrolase SARM1 (Homo sapiens) (Q6SZW1 whole entry, looked up, the tested form may be a part): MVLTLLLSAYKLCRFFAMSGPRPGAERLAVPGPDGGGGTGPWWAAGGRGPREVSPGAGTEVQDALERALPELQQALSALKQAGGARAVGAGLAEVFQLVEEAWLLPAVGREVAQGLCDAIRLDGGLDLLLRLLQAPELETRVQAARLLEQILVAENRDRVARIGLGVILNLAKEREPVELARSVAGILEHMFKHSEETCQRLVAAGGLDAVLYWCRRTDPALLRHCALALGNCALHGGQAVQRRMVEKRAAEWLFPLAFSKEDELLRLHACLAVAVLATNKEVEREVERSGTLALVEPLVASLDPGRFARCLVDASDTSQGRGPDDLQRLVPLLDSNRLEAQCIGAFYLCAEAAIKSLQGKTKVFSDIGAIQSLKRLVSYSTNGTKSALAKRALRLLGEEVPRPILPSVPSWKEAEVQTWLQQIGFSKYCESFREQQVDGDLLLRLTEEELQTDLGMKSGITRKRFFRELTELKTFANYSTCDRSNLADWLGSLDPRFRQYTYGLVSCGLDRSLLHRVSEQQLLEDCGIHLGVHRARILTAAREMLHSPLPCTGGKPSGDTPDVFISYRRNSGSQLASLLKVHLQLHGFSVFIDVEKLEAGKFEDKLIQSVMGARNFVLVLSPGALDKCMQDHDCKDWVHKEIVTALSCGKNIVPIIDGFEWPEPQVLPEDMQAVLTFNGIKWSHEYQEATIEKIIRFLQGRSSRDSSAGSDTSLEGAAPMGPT

[10] = target: Mitogen-activated protein kinase 7 (Homo sapiens) (UniProt Q13164); test: Gal4-ERK5 driven luciferase induction – cell-based, HTS, primary screen (AID 1508626;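 active means luciferase signal above three times the same-plate solvent-only control wells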;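 further: luciferase driven by Gal4-ERK5 fusion binding five Gal4 sites before minimal TATA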); conditions: HeLa Gal4-ERK5 transactivation, 18 h, at 5 µM, stronger effect = higher value
Chain of Mitogen-activated protein kinase 7 (Homo sapiens) (Q13164 whole entry, looked up, the tested form may be a part): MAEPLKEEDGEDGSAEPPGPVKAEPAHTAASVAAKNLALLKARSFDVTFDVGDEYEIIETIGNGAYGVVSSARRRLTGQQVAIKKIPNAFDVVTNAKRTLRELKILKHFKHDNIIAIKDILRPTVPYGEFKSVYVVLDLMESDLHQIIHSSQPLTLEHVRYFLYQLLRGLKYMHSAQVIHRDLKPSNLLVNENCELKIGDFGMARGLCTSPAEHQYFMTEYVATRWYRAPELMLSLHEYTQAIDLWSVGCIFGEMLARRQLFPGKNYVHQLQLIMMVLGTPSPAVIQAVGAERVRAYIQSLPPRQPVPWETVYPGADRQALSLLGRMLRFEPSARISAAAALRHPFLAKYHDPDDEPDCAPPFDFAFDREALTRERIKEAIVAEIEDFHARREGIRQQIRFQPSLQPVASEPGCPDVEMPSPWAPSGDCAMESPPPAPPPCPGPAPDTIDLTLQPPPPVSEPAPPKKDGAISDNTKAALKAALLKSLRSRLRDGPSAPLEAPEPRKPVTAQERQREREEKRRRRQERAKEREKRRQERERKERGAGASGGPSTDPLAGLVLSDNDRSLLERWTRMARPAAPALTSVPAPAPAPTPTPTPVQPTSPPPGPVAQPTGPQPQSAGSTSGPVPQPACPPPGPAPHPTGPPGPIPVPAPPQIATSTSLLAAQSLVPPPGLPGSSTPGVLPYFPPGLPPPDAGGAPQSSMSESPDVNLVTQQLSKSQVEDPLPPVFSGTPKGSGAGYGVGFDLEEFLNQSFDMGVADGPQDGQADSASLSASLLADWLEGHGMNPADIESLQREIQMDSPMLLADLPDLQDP

[11] = galactose survival enhancers in mitochondrial complex I cybrids – cell-based, galactose medium, ATP luminescence, primary screen (AID 1645843;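 active means z-score of at least 1.8 in each of two replicates, scored against plate mean and spread of sample wells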;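 further: positive z means more ATP and so rescue of galactose-driven cybrid death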); conditions: complex I mutant cybrid cells, 72 h, stronger effect = higher value
[12] = tested on: F380Y; test: BK channel mutant inhibitors and activators – cell-based, U2OS BacMam, thallium flux, beta subunits, selectivity assay, profiling panel (AID 1259406); conditions: U2OS BacMam BK variants, at 30 µM;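 further: initial slope of Thallos dye fluorescence rise after thallium is added; log ratio against the mean of 0.3% DMSO vehicle wells on the same plate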
[13] = tested on: F380Y/beta2Delta; test: as above; conditions: U2OS BacMam BK variants, at 30 µM
[14] = target: Calcium-activated potassium channel subunit alpha-1 (Homo sapiens) + Leucine-rich repeat-containing protein 26 (Homo sapiens) (UniProt Q12791+Q2I0M4); test: as above; conditions: U2OS BacMam BK variants, F380Y/Slo1WT/gamma1, at 30 µM
Chain of Calcium-activated potassium channel subunit alpha-1 (Homo sapiens) + Leucine-rich repeat-containing protein 26 (Homo sapiens) (Q2I0M4 whole entry, looked up, one chain of several): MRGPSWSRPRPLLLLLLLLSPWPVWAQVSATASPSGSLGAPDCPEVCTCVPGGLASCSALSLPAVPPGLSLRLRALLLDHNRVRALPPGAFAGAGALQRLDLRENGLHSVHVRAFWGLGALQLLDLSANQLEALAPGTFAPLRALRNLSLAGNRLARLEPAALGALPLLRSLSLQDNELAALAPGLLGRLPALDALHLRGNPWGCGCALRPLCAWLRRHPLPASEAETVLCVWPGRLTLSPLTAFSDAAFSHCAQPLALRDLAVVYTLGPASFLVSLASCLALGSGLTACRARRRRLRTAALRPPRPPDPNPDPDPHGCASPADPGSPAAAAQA

[15] = tested on: R275C; test: as above; conditions: U2OS BacMam BK variants, at 30 µM
[16] = tested on: R275C/beta1; test: as above; conditions: U2OS BacMam BK variants, at 30 µM
[17] = tested on: R275C/beta2Delta; test: as above; conditions: U2OS BacMam BK variants, at 30 µM
[18] = EMT-state selective cytotoxicity in co-culture – imaging, PC-3E GFP, TEM4-18 mCherry, primary screen (AID 1345086;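 active means compounds killing one labelled cell type while sparing the other, by normalised counts and ratio limits, not self-fluorescent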;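 on all read-outs here: cells exposed to compound for 72 h before imaging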;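 on red/green cell ratio (normalised): normalised mesenchymal count divided by normalised epithelial count so high means epithelial killing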); conditions: PC-3E GFP / TEM4-18 mCherry co-culture, imaging cell counts, at 1 µM; for red/green cell ratio (normalised): actives lie on both sides, counts scaled to control wells, 1 = unselective
[19] = compounds altering viability of human ES cells (AID 493140; call rule not given here;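 further: cells exposed to compounds for four days before counting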); conditions: human embryonic stem cell survival screen; stronger effect = higher value
[20] = stronger effect = lower value, cell number ratio, induced over uninduced
[21] = measured here: relative caspase fold change +Dox/-Dox
[22] = measured here: total cells with miR-34 induction, stronger effect = lower value
[23] = measured here: total cells without miR-34 induction
[24] = MELAS cybrid survival, CellTiter-Glo 48 h, stronger effect = higher value
[25] = Rieske KO mouse fibroblast survival, CellTiter-Glo 72 h
[26] = measured here: epithelial PC-3E GFP cell survival
[27] = measured here: mesenchymal TEM4-18 mCherry cell survival

For `Nc1ccn([C@@H]2O[C@H](CO)[C@@H](O)C2O)c(=O)n1` (stereo not given in full), the parasite load remaining [1] was 112% (inactive) and 32.3% (inactive), the viability [1] was 77.2% and 77% and the fluorescence ratio [2] was 1 (inactive). The inhibition [3] was -5.15% (inactive), the inhibition [4] was -0.87% (inactive) and the fluorescence ratio [5] was 0.87 (inactive). The inhibition [6] was -3.33% (inactive), the fold change [7, 20] was 1.11 (inactive) and the fold change [7, 21] was 1.22. For the same compound, the cell count [7, 22] was 3020, the cell count [7, 23] was 2720 and the z-score [8, 24] was 0.809 and -1.64 (inactive). For the same compound, the z-score [8, 25] was 2.19 and 0.364, the remaining NAD [9] was 10 nM (inactive) and the luciferase signal [10] was 88 AU (inactive). The z-score [11] was -1.98 (inactive), the log fold change Tl+ flux [12] was -0.0332 (inactive) and the log fold change Tl+ flux [13] was 0.0269 (inactive). For the same compound, the log fold change Tl+ flux [14] was 0.0371 (inactive), the log fold change Tl+ flux [15] was 0.00256 (inactive) and the log fold change Tl+ flux [16] was -0.0266 (inactive). For the same compound, the log fold change Tl+ flux [17] was -0.0193 (inactive).
For `O=C(O)[C@H](O)[C@@](O)(Cc1ccc(O)cc1)C(=O)O`, the inhibition [6] was 12.5% (inactive), the red/green cell ratio (normalised) [18] was 1.3 (inactive) and the normalised cell number [18, 26] was 0.73. For the same compound, the normalised cell number [18, 27] was 0.94.
With `O=c1ccc2ccc(O)cc2o1` the inhibition [6] was 5.77% (inactive), the red/green cell ratio (normalised) [18] was 0.88 (inactive) and the normalised cell number [18, 26] was 1.05. It also gave a normalised cell number [18, 27] of 0.93.
With `CC(=O)OCC(=O)[C@@]1(O)CC[C@H]2[C@@H]3CCC4=CC(=O)CC[C@]4(C)[C@H]3[C@@H](O)C[C@@]21C` the parasite load remaining [1] was 82.4% (inactive) and 26% (inactive), the viability [1] was 130% and 68% and the fluorescence ratio [2] was 0.96 (inactive). The inhibition [3] was -0.45% (inactive), the inhibition [4] was 1.81% (inactive) and the fluorescence ratio [5] was 0.96 (inactive). For the same compound, the inhibition [6] was 8.37% (inactive), the fold change [7, 20] was 0.933 (inactive) and 0.77 (inactive) and the fold change [7, 21] was 0.523 and 1.29. For the same compound, the cell count [7, 22] was 7330 and 6560, the cell count [7, 23] was 7860 and 8520 and the z-score [8, 24] was 0.499 (inactive) and 0.396 (inactive). The z-score [8, 25] was 0.874 and 1.08, the remaining NAD [9] was 10 nM (inactive) and the luciferase signal [10] was 36 AU (inactive). For the same compound, the z-score [11] was -0.03 (inactive) and 0.39 (inactive), the log fold change Tl+ flux [12] was -0.0118 (inactive) and the log fold change Tl+ flux [13] was 0.0163 (inactive). For the same compound, the log fold change Tl+ flux [14] was 0.0135 (inactive), the log fold change Tl+ flux [15] was -0.0512 (inactive) and the log fold change Tl+ flux [16] was -0.0363 (inactive). For the same compound, the log fold change Tl+ flux [17] was -0.0239 (inactive).
For `CCC(=O)OCC(=O)[C@@]1(OC(=O)CC)[C@@H](C)C[C@H]2[C@@H]3CCC4=CC(=O)C=C[C@]4(C)[C@@]3(Cl)[C@@H](O)C[C@@]21C`, the parasite load remaining [1] was 87.4% (inactive) and 97.8% (inactive), the viability [1] was 126% and 93.5% and the fluorescence ratio [2] was 1.01 (inactive). The inhibition [3] was 0.45% (inactive), the inhibition [4] was 2.57% (inactive) and the fluorescence ratio [5] was 0.96 (inactive). The inhibition [6] was -4.35% (inactive), the fold change [7, 20] was 0.914 (inactive) and 0.792 (inactive) and the fold change [7, 21] was 1.6 and 1.23. The cell count [7, 22] was 6840 and 6120, the cell count [7, 23] was 7490 and 7730 and the z-score [8, 24] was 0.616 (inactive). For the same compound, the z-score [8, 25] was 1.23, the remaining NAD [9] was 10 nM (inactive) and the luciferase signal [10] was 188 AU (inactive). The z-score [11] was -1.24 (inactive), the log fold change Tl+ flux [12] was -0.163 (active) and the log fold change Tl+ flux [13] was -0.0617 (inactive). The log fold change Tl+ flux [14] was 0.021 (inactive), the log fold change Tl+ flux [15] was -0.105 (active) and the log fold change Tl+ flux [16] was 0.0418 (inactive). The log fold change Tl+ flux [17] was 0.0132 (inactive).
In the case of `C=CC1=C(C(=O)O)N2C(=O)[C@@H](NC(=O)/C(=N\O)c3csc(N)n3)[C@H]2SC1` (stereo in doubt), the parasite load remaining [1] is reported as 166% (inactive) and 48.1% (inactive), the viability [1] is reported as 87.7% and 99.2% and the inhibition [6] is reported as -2.05% (inactive). For the same compound, the red/green cell ratio (normalised) [18] was 1.17 (inactive), the normalised cell number [18, 26] was 0.89 and the normalised cell number [18, 27] was 1.04. For the same compound, the fold change [7, 20] was 0.92 (inactive), the fold change [7, 21] was 4.11 and the cell count [7, 22] was 12500. For the same compound, the cell count [7, 23] was 13600, the z-score [8, 24] was -0.152 (inactive) and the z-score [8, 25] was -0.423. For the same compound, the remaining NAD [9] was 10 nM (inactive) and the luciferase signal [10] was 264 AU (inactive).
For `C[C@]12CC[C@@H]3c4ccc(O)cc4CC[C@H]3[C@@H]1CC[C@@H]2O`, the survival [19] was 11.2 (inactive), the fluorescence ratio [2] was 1 (inactive) and the inhibition [3] was 2.77% (inactive). For the same compound, the inhibition [4] was -0.87% (inactive), the fluorescence ratio [5] was 0.97 (inactive) and the inhibition [6] was -7.69% (inactive). For the same compound, the z-score [8, 24] was 1.01 (inactive) and 0.292 (inactive), the z-score [8, 25] was -0.193 and 1.1 and the remaining NAD [9] was 10 nM (inactive). For the same compound, the luciferase signal [10] was 184 AU (inactive), the z-score [11] was 0.115 (inactive) and -0.055 (inactive) and the log fold change Tl+ flux [12] was 0.0249 (inactive). For the same compound, the log fold change Tl+ flux [13] was -0.0581 (inactive), the log fold change Tl+ flux [14] was 0.072 (inactive) and the log fold change Tl+ flux [15] was 0.021 (inactive). For the same compound, the log fold change Tl+ flux [16] was 0.0222 (inactive) and the log fold change Tl+ flux [17] was -0.0294 (inactive).
For `CCCc1nc(C(C)(C)O)c(C(=O)OCc2oc(=O)oc2C)n1Cc1ccc(-c2ccccc2-c2nn[nH]n2)cc1`, the parasite load remaining [1] was 123% (inactive) and 56.6% (inactive) and 38.5% (inactive), the viability [1] was 84.8% and 93.3% and 100% and the inhibition [6] was -1.37% (inactive). The red/green cell ratio (normalised) [18] was 1.07 (inactive), the normalised cell number [18, 26] was 1.01 and the normalised cell number [18, 27] was 1.08. The fold change [7, 20] was 0.993 (inactive) and 0.942 (inactive) and 0.929 (inactive), the fold change [7, 21] was 0.262 and 5.26 and 0.77 and the cell count [7, 22] was 7890 and 12500 and 10500. For the same compound, the cell count [7, 23] was 7940 and 13300 and 11300, the z-score [8, 24] was -0.0808 (inactive) and -0.0697 (inactive) and -0.516 (inactive) and the z-score [8, 25] was -0.0525 and -0.445 and -0.184. The remaining NAD [9] was 10 nM (inactive), the luciferase signal [10] was 116 AU (inactive) and the z-score [11] was 0.375 (inactive).

From PubChem BioAssay
